Experimental data reported in PubChem BioAssay (NCATS).
Results filed as inconclusive are left out. Calls of active or inactive are those of the source. Unless noted, calls follow the shape of the dose curve; as a rule, active = well fitted curve in the direction sought with a large enough effect; inconclusive = small, poorly fitted or top-dose-only effect, or another doubt; inactive = no such curve, though single readings can be large; an effect the other way counts as inactive or inconclusive.

Assays:
[1] = biological target: Metallo-beta-lactamase type 2 (Klebsiella pneumoniae) (UniProt C7C422); assay: qHTS to identify inhibitors of the New Delhi Metallo-beta-lactamase (NDM): assay validation screen against the NCATS LOPAC Collection (AID 1794843);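 also: nitrocefin turnover by NDM-1 measured as 485 nm absorbance at plateau; % is scaled to controls: 0 for no effect and ±100 for the full control effect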
How it was run: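 Nitrocefin hydrolysis (50 uM substrate stock) by NDM-1, 2 nM final, was followed by 485 nm absorbance after compound preincubation; buffer was 50 mM HEPES pH 7.0, 1 uM ZnSO4, 0.01% Tween20.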

[2] = biological target: Glutathione peroxidase 1 (Homo sapiens) (UniProt P07203); assay: Primary qHTS Assay for Inhibitors of Recombinant Selenoprotein Glutathione Peroxidase 1 (GPX1) (AID 1845191); also: nearly all actives have a fitted effect of over 65% in size; as to activity, negative = inhibition: % is scaled to controls: 0 for no effect and ±100 for the full control effect
How it was run: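 NADPH consumption tracked by fluorescence at 340/450 nm between t=0 and t=15 min, room temperature. Final mix: 10 nM GPX1, 100 nM glutathione reductase, 1 mM GSH, 0.5 mM NADPH, 0.5 mM cumene hydroperoxide, 0.01% BSA; 30 min compound–enzyme preincubation.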

[3] = biological target: Phospholipid hydroperoxide glutathione peroxidase GPX4 (Homo sapiens) (UniProt P36969); assay: Primary qHTS Assay for Inhibitors of Recombinant Selenoprotein Glutathione Peroxidase 4 (GPX4) (AID 1845192); settings: outcome: dose series up to 50 µM unless noted; also: nearly all actives have a fitted effect of over 65% in size
How it was run: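 NADPH consumption followed by fluorescence at 340/450 nm, t=0 and after 15 min at room temperature. Reaction started with cumene hydroperoxide (0.5 mM final) after 30 min compound–GPX4 preincubation; final 200 nM GPX4, 100 nM GR, 1 mM GSH, 0.5 mM NADPH.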

[4] = qHTS profiling for inhibitors of Plasmodium falciparum proliferation (AID 504749); also: nearly all actives have a fitted effect of over 60% in size; also: potency is read from the fitted curve at half-maximal effect;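 as to activity, negative = inhibition: 0% = DMSO vehicle and full inhibition = artemisinin control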; settings: P. falciparum in erythrocytes, SYBR Green DNA, 72 h
How it was run: (§1)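 In a 72 h erythrocytic culture (37 C, humidified, 5% CO2) at 2.5% hematocrit and 0.3% starting parasitemia, compounds were tested; SYBR Green I in detergent lysis buffer stained parasite DNA overnight.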

3D7 = assay: as above; settings: P. falciparum in erythrocytes, SYBR Green DNA, 72 h; series mostly up to 28.7 µM
How it was run: as §1

7G8 = assay: as above; settings: P. falciparum in erythrocytes, SYBR Green DNA, 72 h; series mostly up to 28.7 µM
How it was run: as §1

AA1029 = assay: as above; settings: P. falciparum in erythrocytes, SYBR Green DNA, 72 h; series mostly up to 28.7 µM
How it was run: as §1

AS120 = assay: as above; settings: P. falciparum in erythrocytes, SYBR Green DNA, 72 h; series mostly up to 28.7 µM
How it was run: as §1

ATS189 = assay: as above; settings: P. falciparum in erythrocytes, SYBR Green DNA, 72 h; series mostly up to 28.7 µM
How it was run: as §1

ATS95 = assay: as above; settings: P. falciparum in erythrocytes, SYBR Green DNA, 72 h; series mostly up to 28.7 µM
How it was run: as §1

C2A = assay: as above; settings: P. falciparum in erythrocytes, SYBR Green DNA, 72 h; series mostly up to 28.7 µM
How it was run: as §1

[5] = qHTS drug screen for cell cycle checkpoint inhibitors in PARPi-resistant BRCA-mutant ovarian cancer cell lines. (AID 1963452; calls by dose curve); settings: PEO1/OlaR viability, CellTiter-Glo luminescence, 96 h, stronger effect = lower value
How it was run: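 PEO1, PEO4 and PEO1/OlaR ovarian cancer cells, 600 per well, exposed 96 h at 37C to a dilution series. Viability read by CellTiter-Glo luminescence, normalized to DMSO and empty wells; activity summarized as Z-AUC.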

[6] = at 28.7 µM (top of the series), parasite line A
[7] = at 28.7 µM (top of the series), parasite line B
[8] = at 12.8 µM (top of the series), parasite line A
[9] = at 12.8 µM (top of the series), parasite line B

Chain of Phospholipid hydroperoxide glutathione peroxidase GPX4 (Homo sapiens) (P36969 whole entry, looked up): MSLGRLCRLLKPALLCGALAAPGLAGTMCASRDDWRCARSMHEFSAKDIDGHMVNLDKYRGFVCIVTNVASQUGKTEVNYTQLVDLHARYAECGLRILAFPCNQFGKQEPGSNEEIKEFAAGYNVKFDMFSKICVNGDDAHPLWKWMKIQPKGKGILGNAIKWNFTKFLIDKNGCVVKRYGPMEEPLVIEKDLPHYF
Chain of Glutathione peroxidase 1 (Homo sapiens) (P07203 whole entry, looked up): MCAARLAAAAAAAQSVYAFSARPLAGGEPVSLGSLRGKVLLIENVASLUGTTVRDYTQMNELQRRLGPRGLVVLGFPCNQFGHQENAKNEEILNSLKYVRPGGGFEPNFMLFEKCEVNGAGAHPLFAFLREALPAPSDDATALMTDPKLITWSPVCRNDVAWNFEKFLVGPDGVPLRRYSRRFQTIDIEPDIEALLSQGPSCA
Chain of Metallo-beta-lactamase type 2 (Klebsiella pneumoniae) (C7C422 whole entry, looked up): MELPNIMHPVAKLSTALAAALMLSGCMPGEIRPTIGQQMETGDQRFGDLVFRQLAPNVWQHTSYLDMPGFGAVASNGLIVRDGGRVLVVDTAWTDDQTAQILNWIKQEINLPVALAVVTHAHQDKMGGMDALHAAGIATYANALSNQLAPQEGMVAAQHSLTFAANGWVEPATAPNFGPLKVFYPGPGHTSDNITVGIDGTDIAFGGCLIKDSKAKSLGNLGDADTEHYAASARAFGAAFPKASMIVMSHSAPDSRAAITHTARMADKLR

CC(C(=O)O)c1ccc(CC2CCCC2=O)cc1 (configuration not stated)
inactive: Potency [1] | Potency [2] | outcome [3] | activity, negative = inhibition [4, 6] 0.257% | activity, negative = inhibition [4, 7] 5.29% | Potency (3D7) | Potency (7G8) | Potency (AA1029) | Potency (AS120) | Potency (ATS189) | Potency (ATS95) | Potency (C2A)

NC(N)=NC(=O)Cc1c(Cl)cccc1Cl
active: Potency ([4]; parasite line A) 5.62 µM | Potency ([4]; parasite line B) 5.01 µM | Potency (7G8) 12.6 µM
inactive: Potency [1] | Potency [2] | outcome [3] | Potency (3D7)

Cc1nc2c([nH]1)c(=O)n(C)c(=O)n2Cc1ccco1
inactive: Potency [1] | Potency [2] | outcome [3] | activity, negative = inhibition [4, 6] -3.89% | activity, negative = inhibition [4, 7] -2.06% | Potency (3D7) | Potency (7G8) | Potency (AA1029) | Potency (AS120) | Potency (ATS189) | Potency (ATS95) | Potency (C2A)

FC(F)(F)c1ccccc1-n1ccnc1
inactive: Potency [1] | Potency [2] | outcome [3] | activity, negative = inhibition [4, 6] 11.5% | activity, negative = inhibition [4, 7] -3.4% | Potency (3D7) | Potency (7G8) | Potency (AA1029) | Potency (AS120) | Potency (ATS189) | Potency (ATS95) | Potency (C2A)

CC[N+](C)(C)c1cccc(O)c1
inactive: Potency [1] | Potency [2] | outcome [3] | activity, negative = inhibition [4, 8] 14.2% | activity, negative = inhibition [4, 9] 8.4% | Potency (3D7) | Potency (7G8) | Potency (AA1029) | Potency (AS120) | Potency (ATS189) | Potency (ATS95) | Potency (C2A)

NC(=O)c1cn(Cc2c(F)cccc2F)nn1
inactive: Potency [1] | Potency [2] | outcome [3] | activity, negative = inhibition [4, 6] 14.6% | activity, negative = inhibition [4, 7] 0.958% | Potency (3D7) | Potency (7G8) | Potency (AA1029) | Potency (AS120) | Potency (ATS189) | Potency (ATS95) | Potency (C2A)

CN(C)C(=O)Oc1cccc([N+](C)(C)C)c1
inactive: Potency [1] | Potency [2] | outcome [3] | activity, negative = inhibition [4, 6] 4.77% | activity, negative = inhibition [4, 7] -6.35% | Potency (3D7) | Potency (7G8) | Potency (AA1029) | Potency (AS120) | Potency (ATS189) | Potency (ATS95) | Potency (C2A)

CCN(CC)CCCN(c1ccccc1)C1Cc2ccccc2C1
inactive: Potency [1] | Potency [2] | outcome [3]
active: Potency ([4]; parasite line A) 4.47 µM | Potency ([4]; parasite line B) 7.08 µM | Potency (3D7) 10 µM | Potency (7G8) 1.78 µM | Potency (AA1029) 4.47 µM | Potency (AS120) 4.47 µM | Potency (ATS189) 12.6 µM | Potency (ATS95) 5.01 µM | Potency (C2A) 11.2 µM

CCCC(C(=O)OCCN(CC)CC)(c1ccccc1)c1ccccc1
inactive: Potency [1] | Potency [2]
active: Potency (3D7) 10 µM | Potency (7G8) 3.98 µM | Potency (AA1029) 11.2 µM

CSc1ccc(C(=O)c2[nH]c(=O)[nH]c2C)cc1
inactive: Potency [1] | Potency [2] | activity, negative = inhibition [4, 6] 9.87% | activity, negative = inhibition [4, 7] 9.86% | Potency (3D7) | Potency (7G8) | Potency (AA1029) | Potency (AS120) | Potency (ATS189) | Potency (ATS95) | Potency (C2A)

CC(N=C(NC#N)Nc1ccncc1)C(C)(C)C (configuration not stated)
inactive: Potency [1] | Potency [2] | activity, negative = inhibition [4, 6] -3.66% | activity, negative = inhibition [4, 7] -7.16% | Potency (3D7) | Potency (7G8) | Potency (AA1029) | Potency (AS120) | Potency (ATS189) | Potency (ATS95) | Potency (C2A)

Cc1cccc(C)c1NC(=O)C(C)N (configuration not stated)
inactive: Potency [1] | outcome [3]

Nc1c2c(nc3ccccc13)CCCC2O (configuration not stated)
inactive: Potency [1] | Potency [2] | activity, negative = inhibition [4, 6] -3.4% | activity, negative = inhibition [4, 7] 3.67% | Potency (3D7) | Potency (7G8) | Potency (AA1029) | Potency (AS120) | Potency (ATS189) | Potency (ATS95) | Potency (C2A)

Cc1nc2sccn2c(=O)c1CCN1CCC(=C(c2ccc(F)cc2)c2ccc(F)cc2)CC1
active: Potency (7G8) 10 µM | Potency (AS120) 11.2 µM
inactive: Potency [1] | Potency [2] | outcome [3]

COc1ccc(CN(CCN(C)C)c2ccccn2)cc1
inactive: Potency [1] | Potency [2] | activity, negative = inhibition [4, 6] -7.89% | activity, negative = inhibition [4, 7] -2.95% | Potency (3D7) | Potency (7G8) | Potency (AS120) | Potency (ATS189) | Potency (C2A)

CCOC(=O)C1=C(C)NC(C)=C(C(=O)OC)C1c1cccc([N+](=O)[O-])c1 (configuration not stated)
active: Potency (7G8) 10 µM | Potency (AA1029) 11.2 µM | Potency (AS120) 11.2 µM
inactive: Potency [1] | Potency [2] | Potency (C2A)

CN1CCN(C2=Nc3ccccc3Oc3ccc(Cl)cc32)CC1
inactive: Potency [1] | Potency [2] | outcome [3] | activity, negative = inhibition [4, 8] 4.87% | activity, negative = inhibition [4, 9] -8.95% | Potency (3D7) | Potency (AA1029) | Potency (AS120) | Potency (ATS189) | Potency (ATS95) | Potency (C2A)

CO[C@@]1(NC(=O)CSCC#N)C(=O)N2C(C(=O)O)=C(CSc3nnnn3C)CS[C@@H]21
inactive: Potency [1] | outcome [3]

CCCCNc1c(C(=O)OCC)c(C)nc2c1cnn2CC
inactive: Potency [1] | Potency [2] | activity, negative = inhibition [4, 6] 2.9% | activity, negative = inhibition [4, 7] -6.97% | Potency (3D7) | Potency (AA1029) | Potency (ATS189) | Potency (ATS95) | Potency (C2A)

CC(=O)[C@]1(O)Cc2c(O)c3c(c(O)c2[C@@H](O[C@H]2C[C@H](N)[C@H](O)[C@H](C)O2)C1)C(=O)c1ccccc1C3=O
active: Potency ([4]; parasite line A) 3.55 µM | Potency ([4]; parasite line B) 11.2 µM | Potency (3D7) 2.82 µM | Potency (7G8) 1.41 µM | Potency (AA1029) 3.55 µM | Potency (AS120) 3.16 µM | Potency (ATS189) 5.62 µM | Potency (ATS95) 5.01 µM | Potency (C2A) 6.31 µM
-0.26: Z-AUC ([5]; measured here: PEO4 Z-AUC)
inactive: Potency [1] | Potency [2] | Z-AUC [5] -0.489
-0.953: Z-AUC ([5]; measured here: PEO1 parental Z-AUC)

CC(C)NNC(=O)c1ccncc1
active: Potency (AA1029) 7.94 µM
inactive: Potency [1] | Potency [2] | outcome [3] | activity, negative = inhibition [4, 6] -11.8% | Potency (3D7) | Potency (7G8) | Potency (AS120) | Potency (ATS189) | Potency (C2A)
